DT40 TDP1 CPT – DT40-hTDP1 cell growth loss with CPT; chicken DT40 Tdp1-/-;hTDP1 cells + 20 nM CPT, ATP luminescence, 48 h; Potency, µM (top dose mostly 46.2 µM), most hits filed as inhibitors; 12% of 420,000 active; note: nearly all actives have a fitted effect of over 55% in size
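Chicken DT40 Tdp1-/- cells stably complemented with human TDP1 were seeded at 400 cells/well in medium containing 20 nM camptothecin, exposed to pin-transferred compounds, and grown at 37 °C for at least 48 hr. Viability was read as ATP luminescence.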
IL1B secr inh – inhibitors of inflammasome signaling (IL-1 beta secretion). THP-1 LPS/ATP IL-1B secretion, AlphaLISA, 16 h; active compounds read low. activity change, % at 57.5 µM. 4.7% of 360,000 active; in the data active = activity change below about -50%; inconclusive = mostly about -30% to -49%
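THP-1 cells pretreated 1 hr with compounds (up to 57.5 uM final), then stimulated with LPS (250 ng/mL final) plus ATP (1.25 mM final); secreted IL-1B measured by AlphaLISA after 16 hr, decreased signal indicating inhibition.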
HT1080-NT tox – kills 2HG-producing HT-1080-NT fibrosarcoma cells. Potency, µM (highest dose often 46.1 µM), hits mostly cytotoxic. HT-1080-NT fibrosarcoma viability, CellTiter-Glo ATP luminescence, 48 h. 1.6% of 360,000 active;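 note: NT is the 2HG producing partner of a matched IDH1 knockdown line; nearly all actives have a fitted effect of over 55% in size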
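Fibrosarcoma NT cells, 750 per well in 5% FBS RPMI, were exposed to compound for 48 hours. Viability: CellTiter-Glo luminescence.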
TDP1 cell noCPT – qHTS for Inhibitors of human tyrosyl-DNA phosphodiesterase 1 (TDP1): qHTS in cells in absence of CPT; AID 686978, 2013; DT40 Tdp1-/- hTDP1 cells, no CPT, ATP luminescence, 48 h; 15% of 420,000 active; Potency, µM (highest dose often 46.2 µM), usual class: inhibitors; note: nearly all actives have a fitted effect of over 55% in size
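No-CPT arm: Tdp1-/-;hTDP1 DT40 cells (400/well) plus compounds, incubated ≥48 hr at 37 °C. Readout CellTiter-Glo luminescence.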
HT1080 IDH1KD tx – kills HT-1080 cells with IDH1 knockdown; AID 686971; 2% of 360,000 active; HT-1080 IDH1 knockdown viability, ATP luminescence, 48 h; Potency, µM (series often up to 46.1 µM), most hits filed as cytotoxic
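% activity derives from luminescence (CellTiter-Glo), normalised to DMSO and no-cell wells. HT-1080-IDH1KD cells, 750/well, had 48 h compound exposure at 37 °C.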
A number is an active result; n = inactive; u = inconclusive; x = no result given; ! = a repeat was not active; [ ] = remark or other dose. Compounds with a hit are over-represented: about 19% of the library has one in this group of screens. Unless noted, calls come from the whole dose curve; as a rule, active = well fitted curve in the direction sought with a large enough effect; inconclusive = small, poorly fitted or top-dose-only effect, or another doubt; inactive = no such curve, though single readings can be large; an effect the other way counts as inactive or inconclusive.

SMILES	DT40 TDP1 CPT	IL1B secr inh	HT1080-NT tox	TDP1 cell noCPT	HT1080 IDH1KD tx
CC(=O)Nc1ccc(-c2cc(C(=O)O)c3c(-c4ccccc4)[nH]nc3n2)cc1	n	x	x	n	x
CCC/C=C/c1ccc(CN2C(C(C)C)C(=O)N(Cc3cn(CCC4OCCO4)nn3)CCS2(=O)=O)cc1 (centres undefined)	u	n	u	13µM	u
CCOC(=O)C1(CCOc2ccccc2)CCN(Cc2ccc(OC)cc2)CC1	15µM	u	u	21µM	u
O=C(NCc1ccc(F)cc1)c1cc(C2CCCN(C(=O)c3ccc4c(c3)CCO4)C2)on1 (centres undefined)	18.4µM	n	n	23.1µM	n
Cc1cc(C)c(NC(=O)Cn2nc(-c3ccncc3)ccc2=O)c(C)c1	n	x	x	u	x
CC1CCCCN1CCCNC(=O)c1ccc(Br)cc1 (centres undefined)	n	n	n	n	n
CCn1c(SCC(=O)Nc2nccs2)nnc1-c1ccc(S(=O)(=O)N2CCCCC2)cc1	u	n	n	16µM	n
Cc1ccc([C@H]2C[C@@H](O)[C@H](n3cc(C4CC4)nn3)CN2Cc2cccs2)cc1	u	n	n	u	n
COc1cc(CN(C(=O)c2ccc(OC(C)C)cc2)c2ccccn2)cc(OC)c1OC	2.31µM	x	x	4.11µM	x
CC1CC(C)CN(C(=O)COC(=O)CNS(=O)(=O)/C=C/c2ccccc2)C1 (centres undefined)	n	n	n	n	n
O=C(c1ccc(CSc2nc3ccncc3n2Cc2ccccc2F)cc1)N1CCCCC1	n	x	x	u	x
CCN(C(=O)COC(=O)C1=COCCO1)c1ccccc1	n	n	n	6.5µM	n
OCCCNc1ncnc2c1ncn2[C@H]1CN(C2CCCC2)C[C@@H](CO)O1	n	n	n	n	n
COc1cc(CN(C(=O)COc2ccc(C)c(C)c2)c2ccccn2)cc(OC)c1OC	7.31µM	x	x	8.2µM	x
Cc1ccc(C(=S)NCS(=O)(=O)c2ccc(C)cc2)cc1	13µM	n	u	13µM	u
O=C1CC(c2ccco2)Cc2nc(N3CCc4ccccc4C3)ncc21 (centres undefined)	u	n	n	u	n
CCn1c(-c2ccccc2F)nc2cc(NC(C)=O)cc(C(=O)NCc3ncc(C)[nH]3)c21	n	x	x	n	x
NC(=S)NS(=O)(=O)c1ccc(N)cc1	n	x	x	n	x
COc1ccc(C2c3ccc(O)cc3Oc3ncn4nc(-c5ccccn5)nc4c32)cc1OC (centres undefined)	23.1µM	n	n	18.4µM	n
O=C(Nc1cccc(S(=O)(=O)NC2=NCCC2)c1)c1ccccc1OC(F)F	n	n	n	n	n
O=C(NCc1ccccc1)c1cc(C2CCCN(C(=O)CCCc3ccccc3)C2)on1 (centres undefined)	14.6µM	n	n	14.6µM	n
CN(c1ccc(C(=O)N2CCN(Cc3ccccc3)CC2)cc1)S(=O)(=O)c1ccc(Cl)cc1	u	x	n	16µM	u
c1ccc(-c2cc3cc4c(cc3cn2)OCO4)cc1	u	n	n	u	n
O=C(CNc1cccc(S(=O)(=O)N2CCCC2)c1)Nc1ccc(C(F)(F)F)cc1	16µM	u	n	15µM	n
FC(F)(F)c1ccccc1-n1ccnc1	u	n	n	16µM!	n
SMILES	DT40 TDP1 CPT	IL1B secr inh	HT1080-NT tox	TDP1 cell noCPT	HT1080 IDH1KD tx
COc1ccc(C)cc1NC(=O)CCc1ccc(S(=O)(=O)N2CCOCC2)cc1	n	n	n	n	n
O=C1N[C@@H](c2ccccc2)COC(=O)[C@@H](Cc2ccc(F)cc2)C/C=C\C[C@H]1CC(=O)N(CCO)Cc1ccccc1	15µM	u	u	10µM	u
NS(=O)(=O)c1ccc(N/C=C\C(=O)c2ccc3ccccc3c2)cc1	n	n	n	n	n
COc1cc2c(NC3CCN(C)CC3)nc(N3CCCN(C)CC3)nc2cc1OCCCCCCN(C)C	15.8µM	x	x	u	x
Cc1ccc(C)c(N2CCN(S(=O)(=O)c3ccc(C(=O)N(C)C)s3)CC2)c1	18µM	x	x	16µM	x
COc1ccc([N+](=O)[O-])c(S(=O)(=O)c2ccccc2)n1	0.58µM	-96	21µM	1.6µM	13µM
Cc1cc(NC(=O)Cn2c(=O)oc3cc(S(=O)(=O)N4CCCC4)ccc32)ccc1Br	20.6µM	x	x	14.6µM	x
CC(=O)c1c[nH]c(C(=O)NCC2CCCO2)c1 (centres undefined)	n	n	n	n	n

Screening results from PubChem BioAssay.
